Holding throughout (assay): NCI-60 one-dose screen, 48 h (100 = growth as untreated, 0 = no growth, -100 = all killed)
The test system of experiment [1] is T-47D breast. Conditions: 10 µM unless noted.
For experiment [2], the system named is BT-549 breast. Conditions: 10 µM unless noted.
Experiment [3] has as its system MDA-MB-435 melanoma. As to conditions: 10 µM unless noted.
Experiment [4] relates to MCF7 breast.
Experiment [5] has as its system HCT-116 colon. As to conditions: 10 µM unless noted.
Experiment [6] relates to HCC-2998 colon. Conditions: 10 µM unless noted.
The subject of experiment [7] is KM12 colon. Conditions: 10 µM unless noted.
The subject of experiment [8] is SW-620 colon. Conditions: 10 µM unless noted.

Where “and” joins values, the source holds several entries; their conditions need not be identical. Identical values can stand only once. Compounds without any hit were thinned out: in the full panel of roughly 83,000, 20% have a hit.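 Cells were grown in 96-well plates and exposed to the test compound at a single concentration for 48 hours; results are reported as percent growth, with values below 10 considered active.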 Calls of active or inactive are those of the source.

In the case of `C/C(=C\c1ccccc1)C(O)C(=O)c1nc2ccc([N+](=O)[O-])cc2[nH]c1=O` (centres undefined), the growth in experiment [1] was 77.5% (inactive); in experiment [2], 78.9% (inactive); in experiment [3], 99.5% (inactive); in experiment [4] (10 µM unless noted), 79.3% (inactive); in experiment [5] it was 91.4% (inactive); in experiment [6] it was 106% (inactive). In experiment [7], the growth is 90.3% (inactive).
With `O=S(=O)(O)c1ccc2cc(O)ccc2c1`, the growth was 102% (inactive) in experiment [1]; 105% (inactive) in experiment [2]; 107% (inactive) in experiment [3]; 99.8% (inactive) in experiment [4] (10 µM unless noted); 108% (inactive) in experiment [5]; 109% (inactive) in experiment [6]. Further, the growth in experiment [7] was 110% (inactive).
On to `CCC(=O)Oc1ccc(OCc2ccccc2)cc1`, for which the growth in experiment [1] was 113% (inactive) and 89.5% (inactive); in experiment [2], 73.4% (inactive); in experiment [3], 96.9% (inactive) and 82.1% (inactive); in experiment [4] (10 µM unless noted), 91.4% (inactive) and 88.5% (inactive); in experiment [5], 99.7% (inactive) and 102% (inactive); in experiment [6], 84.4% (inactive) and 87.7% (inactive). Also, the growth in experiment [7] is 86.5% (inactive) and 89.6% (inactive).
On to `O=C1c2ccccc2C(c2ccccc2)C1c1ccccc1` (centres undefined), for which the growth was 82.9% (inactive) in experiment [1]; 131% (inactive) in experiment [2]; 95.9% (inactive) in experiment [3]; 69.3% (inactive) in experiment [4] (10 µM unless noted); 79.3% (inactive) in experiment [5]; 95.4% (inactive) in experiment [6]. In addition, in experiment [7], the growth was 95.1% (inactive).
For `Cc1nc2c(=O)[nH]c(=S)[nH]c2[nH]c1=O`, the growth in experiment [1] is 112% (inactive) and 102% (inactive); in experiment [2] it was 118% (inactive) and 105% (inactive); in experiment [3] it was 107% (inactive) and 102% (inactive); in experiment [4] (10 µM unless noted), 101% (inactive) and 99.9% (inactive); in experiment [5], 108% (inactive) and 105% (inactive); in experiment [6] it was 102% (inactive) and 106% (inactive). Further, the growth in experiment [7] is 109% (inactive).
With `O=c1[nH]nnc2cc(Cl)ccc12`, the growth in experiment [1] was 106% (inactive) and 98.4% (inactive); in experiment [2], 110% (inactive); in experiment [3], 104% (inactive) and 102% (inactive); in experiment [8], 95.3% (inactive) and 99.8% (inactive); in experiment [4] (10 µM unless noted), 114% (inactive) and 94.5% (inactive); in experiment [5], 104% (inactive) and 103% (inactive). The growth in experiment [7] was 101% (inactive) and 102% (inactive).
As for `O=C(NC(=O)c1ccc(F)c(Cl)c1)NC1CC1`, the growth was 91.8% (inactive) in experiment [1]; 107% (inactive) and 109% (inactive) in experiment [2]; 114% (inactive) and 102% (inactive) in experiment [3]; 104% (inactive) and 100% (inactive) in experiment [8]; 100% (inactive) and 89.6% (inactive) in experiment [4] (10 µM unless noted); 104% (inactive) and 105% (inactive) in experiment [5]. In addition, in experiment [7], the growth is 105% (inactive) and 101% (inactive).
For the molecule `Cn1c(-c2ccccc2)cc(=O)cc1-c1ccccc1`, the growth in experiment [1] was 97.1% (inactive); in experiment [2], 86.8% (inactive); in experiment [3], 116% (inactive); in experiment [4] (10 µM unless noted), 53.3% (inactive); in experiment [5], 61.6% (inactive); in experiment [6], 127% (inactive). In addition, the growth in experiment [7] was 98.5% (inactive).
Turning to `CC(C)(C)OC(=O)c1ccc(NCc2cc(O)ccc2O)cc1`, the growth in experiment [1] is -67.5% (active); in experiment [2] it was -17.6% (active); in experiment [3] it was 20% (inactive); in experiment [4] (10 µM unless noted), 29.5% (inactive); in experiment [5] it was 36.2% (inactive); in experiment [6], 113% (inactive). In addition, the growth in experiment [7] is 8.14% (active).
As for `OC1CCCN(Cc2ccccc2)C1` (centres undefined), the growth in experiment [1] is 94.9% (inactive); in experiment [2], 112% (inactive); in experiment [3], 107% (inactive); in experiment [4] (10 µM unless noted) it was 102% (inactive); in experiment [5] it was 103% (inactive); in experiment [6], 116% (inactive). Moreover, the growth in experiment [7] is 107% (inactive).
On to `CC(=O)Nc1ccc2oc(=O)ccc2c1`, for which the growth in experiment [1] is 85.3% (inactive); in experiment [2] it was 89.8% (inactive); in experiment [3], 105% (inactive); in experiment [8] it was 107% (inactive); in experiment [4] (10 µM unless noted), 110% (inactive); in experiment [5], 86.5% (inactive). For the same molecule, the growth in experiment [7] is 100% (inactive).
Take `NCCCCCC(=O)O`: the growth was 101% (inactive) [middle of 4 runs] in experiment [1]; 98.5% (inactive) and 107% (inactive) and 112% (inactive) in experiment [2]; 105% (inactive) [middle of 4 runs] in experiment [3]; 109% (inactive) and 98.2% (inactive) and 107% (inactive) in experiment [8]; 105% (inactive) [middle of 4 runs] in experiment [4] (10 µM unless noted); 114% (inactive) [middle of 4 runs] in experiment [7].
With `COc1cc2oc3cc(=O)cc4oc(-c5ccccc5)cc(c2c2c1CCC(c1ccccc1)O2)c43` (centres undefined), the growth was 55.8% (inactive) in experiment [1]; 78.8% (inactive) in experiment [2]; 69.2% (inactive) in experiment [3]; 30% (inactive) in experiment [4] (10 µM); 19.2% (inactive) and 3.41% (active) in experiment [4] (100 µM); 59.7% (inactive) in experiment [5]. Moreover, the growth was 60.7% (inactive) in experiment [6] and 74.3% (inactive) in experiment [7].
As to `CCNC1=CC(=O)c2ncccc2C1=O`, the growth in experiment [1] was 86.1% (inactive); in experiment [2], -27.8% (active); in experiment [3], -91.7% (active); in experiment [4] (10 µM unless noted), -13.2% (active); in experiment [5] it was 2.73% (active); in experiment [6], 29.8% (inactive). Moreover, in experiment [7], the growth was 48.2% (inactive).
Turning to `CCOC(=O)C(N)Cc1cc(I)c(O)c(I)c1` (centres undefined), the growth in experiment [1] was 105% (inactive) and 111% (inactive); in experiment [2], 109% (inactive) and 98.5% (inactive); in experiment [3], 105% (inactive) and 114% (inactive); in experiment [4] (10 µM unless noted), 107% (inactive) and 103% (inactive); in experiment [5], 110% (inactive) and 95.3% (inactive); in experiment [7], 107% (inactive).

The values are drawn from PubChem BioAssay (NCI).
